Test [1] deals with Large ribosomal subunit protein eL36 (UniProt Q9Y3U8). Put plainly: cross-linking mass spectrometry.
Test [2] has as its target Obscurin (UniProt Q5VST9). Nature of the test: cross-linking mass spectrometry.
The target of test [3] is Inositol 1,4,5-trisphosphate-gated calcium channel ITPR2 (UniProt Q14571). Nature of the test: cross-link between two proteins; cross-linking mass spectrometry.
The target of test [4] is Nucleolar and coiled-body phosphoprotein 1 (UniProt Q14978). The test is described as above.
The target in test [5] is Putative ribosomal protein eS10-like (UniProt Q9NQ39). The test is described as above.
In test [6] the target is Ragulator complex protein LAMTOR3 (UniProt Q9UHA4). Described as above.
Chain of Ragulator complex protein LAMTOR3 (Q9UHA4 whole entry, one chain of several): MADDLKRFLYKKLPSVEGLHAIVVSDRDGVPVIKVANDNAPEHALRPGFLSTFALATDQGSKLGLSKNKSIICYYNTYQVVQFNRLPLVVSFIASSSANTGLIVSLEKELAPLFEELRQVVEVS
Test [7] has as its target Synaptonemal complex protein 2-like (UniProt Q5T4T6). The description is as above.
Test [8] concerns the target V-type proton ATPase subunit D (UniProt Q9Y5K8). The description is as above.
Test [9] deals with Zinc finger protein 28 homolog (UniProt Q8NHY6). The description is as above.
Test [10] addresses T1, Zinc finger protein 786 (UniProt Q8N393).
T1 sequence: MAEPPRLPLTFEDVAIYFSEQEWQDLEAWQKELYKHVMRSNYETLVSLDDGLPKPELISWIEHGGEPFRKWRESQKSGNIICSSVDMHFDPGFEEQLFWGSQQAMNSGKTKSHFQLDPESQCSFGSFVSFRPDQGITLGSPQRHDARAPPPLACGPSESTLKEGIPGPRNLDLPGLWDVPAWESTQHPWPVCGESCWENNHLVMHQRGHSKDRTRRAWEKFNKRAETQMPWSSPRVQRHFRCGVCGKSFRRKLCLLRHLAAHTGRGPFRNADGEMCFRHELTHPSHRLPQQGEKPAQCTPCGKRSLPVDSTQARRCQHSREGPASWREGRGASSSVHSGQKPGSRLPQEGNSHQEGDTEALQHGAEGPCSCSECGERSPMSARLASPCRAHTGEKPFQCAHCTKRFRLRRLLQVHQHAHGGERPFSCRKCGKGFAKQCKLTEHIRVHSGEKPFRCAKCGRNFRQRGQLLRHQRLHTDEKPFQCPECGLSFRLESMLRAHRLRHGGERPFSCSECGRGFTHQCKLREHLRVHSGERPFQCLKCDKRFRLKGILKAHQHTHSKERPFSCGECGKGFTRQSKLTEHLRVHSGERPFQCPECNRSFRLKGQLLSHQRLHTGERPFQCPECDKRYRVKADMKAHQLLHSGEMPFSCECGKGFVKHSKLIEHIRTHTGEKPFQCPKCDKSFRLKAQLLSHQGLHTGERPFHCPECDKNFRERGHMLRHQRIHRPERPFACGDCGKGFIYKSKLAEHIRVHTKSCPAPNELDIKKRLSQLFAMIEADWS
The description is as above.

The target in test [11] is Cullin-associated NEDD8-dissociated protein 1 (UniProt Q86VP6). Nature of the test: co-fractionation; co-fractionation; cross-linking mass spectrometry.
Chain of Cullin-associated NEDD8-dissociated protein 1 (Q86VP6 whole entry): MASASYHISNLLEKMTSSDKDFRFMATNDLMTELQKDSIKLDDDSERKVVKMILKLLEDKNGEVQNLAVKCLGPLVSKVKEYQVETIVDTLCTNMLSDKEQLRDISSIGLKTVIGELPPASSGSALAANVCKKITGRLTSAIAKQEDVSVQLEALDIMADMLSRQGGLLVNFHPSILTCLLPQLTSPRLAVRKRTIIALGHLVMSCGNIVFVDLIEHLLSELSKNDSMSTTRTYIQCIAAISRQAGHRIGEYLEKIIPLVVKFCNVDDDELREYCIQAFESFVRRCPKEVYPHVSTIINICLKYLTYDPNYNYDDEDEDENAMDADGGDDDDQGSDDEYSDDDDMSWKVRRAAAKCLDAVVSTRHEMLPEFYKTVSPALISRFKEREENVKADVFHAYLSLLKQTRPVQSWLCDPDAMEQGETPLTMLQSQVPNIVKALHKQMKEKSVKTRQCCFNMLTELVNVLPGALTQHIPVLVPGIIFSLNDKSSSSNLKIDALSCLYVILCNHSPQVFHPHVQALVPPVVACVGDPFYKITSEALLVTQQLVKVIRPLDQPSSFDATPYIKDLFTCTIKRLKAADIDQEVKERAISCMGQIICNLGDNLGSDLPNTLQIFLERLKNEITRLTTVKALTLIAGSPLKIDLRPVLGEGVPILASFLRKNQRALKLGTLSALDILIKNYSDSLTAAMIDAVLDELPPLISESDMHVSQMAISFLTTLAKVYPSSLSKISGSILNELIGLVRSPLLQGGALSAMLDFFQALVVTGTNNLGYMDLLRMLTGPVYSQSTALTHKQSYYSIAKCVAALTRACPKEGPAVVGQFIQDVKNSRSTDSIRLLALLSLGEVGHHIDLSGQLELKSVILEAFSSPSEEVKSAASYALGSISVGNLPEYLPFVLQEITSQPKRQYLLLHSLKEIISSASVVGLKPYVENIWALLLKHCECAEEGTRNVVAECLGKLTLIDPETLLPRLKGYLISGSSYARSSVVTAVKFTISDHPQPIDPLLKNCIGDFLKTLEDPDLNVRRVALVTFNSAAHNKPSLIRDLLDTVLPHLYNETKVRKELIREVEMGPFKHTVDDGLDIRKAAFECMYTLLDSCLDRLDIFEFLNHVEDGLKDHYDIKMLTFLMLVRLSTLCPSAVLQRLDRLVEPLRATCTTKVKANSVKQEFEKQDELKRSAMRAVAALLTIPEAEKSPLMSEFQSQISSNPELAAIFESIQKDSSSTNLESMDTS
The target in test [12] is Actin-related protein 2 (UniProt P61160). Nature of the test: cross-link between two proteins; co-fractionation; cross-linking mass spectrometry.
The target of test [13] is Actin-related protein 2/3 complex subunit 1A (UniProt Q92747). The test is described as above.
In test [14] the target is Actin-related protein 2/3 complex subunit 3 (UniProt O15145). Described as above.
The target in test [15] is Actin-related protein 2/3 complex subunit 4 (UniProt P59998). The test is described as above.
The target of test [16] is Vacuolar protein sorting-associated protein 35 (UniProt Q96QK1). The test is described as above.
Test [17] deals with Enhancer of rudimentary homolog (UniProt P84090). Put plainly: cross-link between two proteins; affinity purification or IP with mass spectrometry; cross-linking mass spectrometry.

Chain of Histone H1.4, P10412 (P10412 whole entry): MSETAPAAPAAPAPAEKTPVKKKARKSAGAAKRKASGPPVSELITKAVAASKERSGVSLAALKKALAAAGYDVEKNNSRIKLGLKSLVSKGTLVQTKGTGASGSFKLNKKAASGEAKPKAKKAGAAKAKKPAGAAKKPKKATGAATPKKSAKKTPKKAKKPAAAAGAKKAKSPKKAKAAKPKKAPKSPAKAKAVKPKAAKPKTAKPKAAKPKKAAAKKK
Chain of Ragulator complex protein LAMTOR1, Q6IAA8 (Q6IAA8 whole entry, one chain of several): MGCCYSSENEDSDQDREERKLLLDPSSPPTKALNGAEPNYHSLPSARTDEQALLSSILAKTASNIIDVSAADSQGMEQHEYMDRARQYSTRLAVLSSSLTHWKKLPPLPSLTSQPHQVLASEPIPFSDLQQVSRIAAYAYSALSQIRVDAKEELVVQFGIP
Chain of V-type proton ATPase subunit D (Q9Y5K8 whole entry): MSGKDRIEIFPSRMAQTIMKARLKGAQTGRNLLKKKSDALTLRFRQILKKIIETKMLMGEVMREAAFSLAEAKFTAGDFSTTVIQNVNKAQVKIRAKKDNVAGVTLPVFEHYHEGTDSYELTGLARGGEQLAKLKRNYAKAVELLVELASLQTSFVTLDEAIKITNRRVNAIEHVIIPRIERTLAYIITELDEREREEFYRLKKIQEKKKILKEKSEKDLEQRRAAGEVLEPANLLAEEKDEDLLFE
Chain of Cullin-1, Q13616 (Q13616 whole entry): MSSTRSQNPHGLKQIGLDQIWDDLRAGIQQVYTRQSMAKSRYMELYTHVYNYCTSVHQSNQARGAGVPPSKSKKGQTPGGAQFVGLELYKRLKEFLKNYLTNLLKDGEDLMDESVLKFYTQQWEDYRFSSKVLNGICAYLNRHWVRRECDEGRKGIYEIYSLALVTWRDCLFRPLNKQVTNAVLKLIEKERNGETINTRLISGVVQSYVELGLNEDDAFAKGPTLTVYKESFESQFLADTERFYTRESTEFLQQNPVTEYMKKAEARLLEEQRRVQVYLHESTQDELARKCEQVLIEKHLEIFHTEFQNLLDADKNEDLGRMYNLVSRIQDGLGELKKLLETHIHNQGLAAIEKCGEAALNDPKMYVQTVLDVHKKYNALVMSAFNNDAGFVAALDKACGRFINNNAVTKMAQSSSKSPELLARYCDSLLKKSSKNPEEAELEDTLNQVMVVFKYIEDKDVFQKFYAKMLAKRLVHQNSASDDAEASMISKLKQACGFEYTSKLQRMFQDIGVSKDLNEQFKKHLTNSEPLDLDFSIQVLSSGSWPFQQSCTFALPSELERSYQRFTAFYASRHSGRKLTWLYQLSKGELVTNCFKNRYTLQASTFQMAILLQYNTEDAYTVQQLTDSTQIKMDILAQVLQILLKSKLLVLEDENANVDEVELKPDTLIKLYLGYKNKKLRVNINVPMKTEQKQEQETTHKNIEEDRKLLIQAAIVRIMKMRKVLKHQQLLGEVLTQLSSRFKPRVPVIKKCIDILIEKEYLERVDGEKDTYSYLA
Chain of V-type proton ATPase catalytic subunit A, P38606 (P38606 whole entry): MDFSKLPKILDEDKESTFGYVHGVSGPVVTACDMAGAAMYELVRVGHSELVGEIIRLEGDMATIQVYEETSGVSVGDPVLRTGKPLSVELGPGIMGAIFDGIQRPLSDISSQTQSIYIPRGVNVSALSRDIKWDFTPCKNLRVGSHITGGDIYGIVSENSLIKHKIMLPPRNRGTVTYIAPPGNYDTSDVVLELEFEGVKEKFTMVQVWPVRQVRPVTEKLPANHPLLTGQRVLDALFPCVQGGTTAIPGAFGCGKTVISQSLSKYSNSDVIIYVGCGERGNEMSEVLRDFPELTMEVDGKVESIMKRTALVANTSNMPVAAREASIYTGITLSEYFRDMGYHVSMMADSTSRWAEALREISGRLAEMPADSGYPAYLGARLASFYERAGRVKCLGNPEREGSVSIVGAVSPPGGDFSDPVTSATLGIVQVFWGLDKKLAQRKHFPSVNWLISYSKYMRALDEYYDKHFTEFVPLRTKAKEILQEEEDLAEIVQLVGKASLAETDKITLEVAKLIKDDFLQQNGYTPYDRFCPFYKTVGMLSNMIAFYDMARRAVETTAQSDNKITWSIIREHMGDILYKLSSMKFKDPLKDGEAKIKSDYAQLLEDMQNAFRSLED

As for “Small ribosomal subunit protein uS17, P62280”, in test [1], the “listed as a hit” value is “yes”.

Regarding “Large ribosomal subunit protein eL8, P62424”, in [2], the “listed as a hit” value is “yes”.

In the case of “Large ribosomal subunit protein uL29, P42766”, the “listed as a hit” value in test [3] was “yes”.

For the substance “Small ribosomal subunit protein eS7, P62081”, the “listed as a hit” value in test [4] is “yes”.

As to “Small ribosomal subunit protein eS10, P46783”, the “listed as a hit” value in [5] is listed as “yes”.

Consider “Ragulator complex protein LAMTOR1, Q6IAA8”, for which the “listed as a hit” value in test [6] is on record as “yes”.

With “Large ribosomal subunit protein uL5, P62913”, the “listed as a hit” value in test [7] is reported as “yes”.

For the substance “V-type proton ATPase catalytic subunit A, P38606”, the “listed as a hit” value in test [8] was “yes”.

On to “Large ribosomal subunit protein uL1, P62906”, for which, in test [9], the “listed as a hit” value was “yes”.

Consider Histone H1.4, P10412, for which the “listed as a hit” value in [10] was “yes”.

On to Cullin-1, Q13616, for which the “listed as a hit” value in [11] is “yes”.

In the case of “Actin-related protein 2/3 complex subunit 5, O15511”, the “listed as a hit” value in [12] is reported as “yes”.

For the substance Actin-related protein 3, P61158, the “listed as a hit” value in test [13] is recorded as “yes”.

Regarding “Actin-related protein 2/3 complex subunit 2, O15144”, the “listed as a hit” value in [14] and in [15] was “yes” throughout.

Consider “Vacuolar protein sorting-associated protein 26A, O75436”, for which the “listed as a hit” value in test [16] is “yes”.

Consider “DNA-directed RNA polymerase II subunit RPB1, P24928”, for which the “listed as a hit” value in test [17] is on record as “yes”.

The values are drawn from paper doi:10.1101/2025.02.07.636106.
